In the library only some 1.8% were active in any assay of this set; here they are far more common.
TrxR1 substrate: qHTS Assay for Substrates of Mammalian Selenoprotein Thioredoxin Reductase 1 (TrxR1): qHTS | actives 0.01% (n = 390,000) | purified TrxR1 substrate turnover, NADPH consumption readout | Thioredoxin reductase 1, cytoplasmic (Rattus norvegicus), O89049 | Potency, µM (series often up to 114 µM), inactives show top-dose activity change, negative = substrate turnover; note: % is set by controls: 0 for no effect and ±100 for the full control effect; nearly all actives have a fitted effect of over 50% in size
Target sequence (O89049 whole entry, looked up): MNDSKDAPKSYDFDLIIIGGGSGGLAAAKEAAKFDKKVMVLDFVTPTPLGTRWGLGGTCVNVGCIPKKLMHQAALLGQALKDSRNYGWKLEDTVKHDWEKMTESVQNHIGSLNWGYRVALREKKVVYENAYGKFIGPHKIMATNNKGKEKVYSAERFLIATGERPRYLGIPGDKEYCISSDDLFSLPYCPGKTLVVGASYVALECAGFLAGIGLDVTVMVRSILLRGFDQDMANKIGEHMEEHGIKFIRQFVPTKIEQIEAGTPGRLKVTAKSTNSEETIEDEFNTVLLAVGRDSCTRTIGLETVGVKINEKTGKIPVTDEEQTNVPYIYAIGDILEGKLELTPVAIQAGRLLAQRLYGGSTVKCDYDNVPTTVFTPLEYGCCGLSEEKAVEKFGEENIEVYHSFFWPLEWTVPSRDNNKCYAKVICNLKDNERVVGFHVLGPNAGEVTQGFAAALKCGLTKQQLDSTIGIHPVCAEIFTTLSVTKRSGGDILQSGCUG
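Rat TrxR1, dispensed at 90 nM, was prereduced with 400 uM NADPH (final) for 5 min at ~22 deg C, then incubated with compound 15 min before 400 uM selenite. A first-read NADPH fluorescence drop versus no-compound background flagged substrates.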
Vif-APOBEC3G blk: qHTS for Inhibitors of Vif-A3G Interactions: qHTS; HeLa A3G-eYFP + Vif (tagged APOBEC3G with the HIV-1 protein that degrades it), YFP fluorescence, overnight; actives 0.076% (n = 410,000); AID 602310, 2012; DNA dC->dU-editing enzyme APOBEC-3G (Homo sapiens), Q9HC16; Potency, µM (series often up to 46.1 µM), for the others: top-dose activity, negative = active, usual class: inhibitors; note: % is set by controls: 0 for no effect and ±100 for the full control effect; nearly all actives have a fitted effect of over 60% in size
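HeLa cells stably expressing Vif and C-terminally eYFP-tagged A3G, seeded overnight at 37 deg C, then exposed to compound by pintool overnight at 37 deg C. Rise in yellow fluorescence (Ex 488/Em 500-530, Acumen) marks blocked Vif-driven A3G degradation.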
Vif-APOBEC3F blk: qHTS for Inhibitors of Vif-A3F Interactions: qHTS; HeLa A3F-eYFP + Vif (tagged APOBEC3F with the HIV-1 protein that degrades it), YFP fluorescence increase; Potency, µM (titrated, usually from 46.1 µM), for the others: at the highest dose activity, negative = active; actives 0.2% (n = 390,000); note: % of control where 0% means no effect; nearly all actives have a fitted effect of over 65% in size
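Fluorescence increase (Ex 488/Em 500-530) after overnight compound treatment at 37 deg C flags inhibition of Vif-driven A3F-eYFP loss in stable HeLa A3F-eYFP/Vif cells seeded overnight beforehand.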
VDR inh: Inhibitors of the vitamin D receptor (VDR): qHTS; VDR-SRC2-3 peptide fluorescence polarization, 2 h; Potency, µM, for the others: max response, negative = inhibition, most hits filed as inhibitors; actives 0.93% (n = 400,000); note: % is set by controls: 0 for no effect and ±100 for the full control effect
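Two reagent solutions held at 4 deg C in the dark were dispensed, compounds pinned at 23 nl, and the mixture incubated 2 h at room temperature. Read-out: fluorescence polarization of VDR–SRC2-3 peptide binding.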
TrxR1 inh: qHTS Assay for Inhibitors of Mammalian Selenoprotein Thioredoxin Reductase 1 (TrxR1): qHTS | Potency, µM (top dose mostly 114 µM), without a hit: top-dose activity change, negative = inhibition, usual class: inhibitors | Thioredoxin reductase 1, cytoplasmic (Rattus norvegicus), O89049 | actives 1% (n = 390,000) | recombinant rTrxR1, NADPH fluorescence consumption, selenite substrate | AID 588453, 2011; note: % is set by controls: 0 for no effect and ±100 for the full control effect; nearly all actives have a fitted effect of over 65% in size
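Rat TrxR1 (90 nM in the dispensed reagent) was pre-reduced with 400 uM NADPH for 5 min at room temperature, then incubated with compound for 15 min. After 400 uM selenite was added, NADPH fluorescence (Ex 340/Em 450 nm) was followed for 8 min.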
Numbers without * were called inactive; ? = inconclusive; · = no result given; ! = not confirmed by another sample; [ ] = another dose, or the depositor's remark. Calls come from the whole dose curve; as a rule, active = well fitted curve in the direction sought with a large enough effect; inconclusive = small, poorly fitted or top-dose-only effect, or another doubt; inactive = no such curve, though single readings can be large; an effect the other way counts as inactive or inconclusive. Potency is the fitted concentration of half-maximal effect.

SMILES | TrxR1 substrate | Vif-APOBEC3G blk | Vif-APOBEC3F blk | VDR inh | TrxR1 inh
N#CC(c1ccc(Cl)cc1)c1ncc(C(F)(F)F)cc1Cl (centres undefined) | -5.4% | 1.7% | -1.9% | -19.2% | 12.7%
CC(Sc1nc(NCc2ccccc2)nc(N(C)C)n1)C(=O)Nc1ccccc1 (centres undefined) | -8.6% | 0.3% | -3.3% | -6.0% | 12.3%
O=C1C(=Cc2ccccc2[N+](=O)[O-])Cc2ccccc21 | · | ? | 12.6µM* | · | ·
Cc1ccc(C)c(N2CCN(C(=O)CCc3c(C)nn(-c4ccc(N5CCCC5)nn4)c3C)CC2)c1 | 4.8%[57.1 µM] | 1.4% | 0.3% | -2.5% | 22.9%[57.1 µM]
O=S(=O)(c1ccc2ncsc2c1)N1CCN(c2nc(-c3cccs3)nc3ccccc23)CC1 | 12.7% | · | · | -24.0% | 33.0%
Cc1ccc2c(c1)Sc1c(ccc3ccccc13)N2 | 3.9% | ? | 22.4µM* | -17.8% | 27.3%
O=C1C2C(C(=O)N1/N=C/c1ccc([N+](=O)[O-])o1)C1C=CC2C12CC2 (centres undefined) | -12.0% | -15.1% | -13.5% | -17.5% | 56.2µM*
CCOc1ccc(C2=C(C(=O)CC)Sc3nncn3N2C(=O)CC)cc1 | -5.4%[57.1 µM] | 8.6% | 0.8% | -7.4% | ?
CCc1nnc(NS(=O)(=O)c2ccc(NC(=S)NC(=O)c3ccccc3)cc2)s1 | -16.0% | -1.2% | 3.8% | -12.5% | 28.2µM*
CCSc1nc2ccccc2n1C(=O)/C=C\c1ccc(OC)c(OC)c1 | -1.4% | ? | -15.1% | 50.1µM* | -16.4%
Cc1cc(/C=C2\SC(=S)N(C)C2=O)c(C)n1-c1ccccc1O | -5.7% | ? | 11.2µM* | 5.3% | 10.5%
CC[N+]1(C)CCC(O)(c2ccc(OC)cc2)C(C(=O)c2ccc(OC)cc2)C1 (centres undefined) | 3.6% | -27.7% | -3.8% | ? | 0.708µM*
O=c1oc(-c2ccccc2)cc(Cl)c1Cl | 13.5%[57.1 µM] | -25.6% | ? | -23.2% | 5.62µM*
Clc1ccccc1Cn1c(/C=C/c2ccco2)nc2ccccc21 | -1.2% | 10µM* | ? | ? | 50.1µM*
Cc1cccc(N2C(=O)C3CCCN3C2=S)c1 (centres undefined) | -4.8% | 1.3% | 0.5% | 20.1% | 0.3%
O=S(=O)(NCC(c1cccs1)S(=O)(=O)c1ccccc1)c1ccccc1 (centres undefined) | 1.2%[57.1 µM] | 2.7% | 8.4% | 2.3% | 0.562µM*
Cc1csc(NC(=O)CCC(=O)N(CC(=O)NC2CCCC2)Cc2ccccc2)n1 | 17.3% | ? | 11.2µM* | -13.7% | -12.6%
O=C(NCCc1nc2ccccc2n1CCCOc1ccccc1)C1CCCCC1 | -4.8% | -0.7% | · | -10.2% | 11.7%[0.0914 µM]
CCN(CC)c1ccc(C=NNc2ccc([N+](=O)[O-])cn2)cc1 | -16.2% | ? | 3.55µM* | -4.1% | -15.0%
Cn1c(=O)c2c([nH]c(=S)n2CCCc2ccccc2)n(C)c1=O | -4.0% | 3.0% | 1.0% | 79.4µM* | -10.6%
O=C(CCl)N1CCN(C(=O)C2COc3ccccc3O2)CC1 (centres undefined) | 4.5% | ? | 4.0% | -21.3% | 28.2µM*
O=C(O)C1Nc2c(O)cc(Cl)c([N+](=O)[O-])c2C2C=CCC12 (centres undefined) | -7.2% | -4.2% | -6.3% | -20.5% | 14.1µM*
O=C(NC(=S)Nc1ccc(N2CCOCC2)cc1)c1cncc(Br)c1 | 1.1% | -4.6% | -4.1% | -17.2% | ?
CC(=O)c1cccc(NC(=O)CSc2ccc(-c3ccco3)nn2)c1 | -3.8% | 0.4% | 5.2% | ? | 11.2µM*
CC1Cc2ccccc2C[N+]1(C)CC(=O)c1cccc([N+](=O)[O-])c1 (centres undefined) | -2.1% | 0.9% | · | · | -7.2%
SMILES | TrxR1 substrate | Vif-APOBEC3G blk | Vif-APOBEC3F blk | VDR inh | TrxR1 inh
COc1ccc(C(=O)/C=C/c2ccc(O)cc2)cc1 | 2.9%[57.1 µM] | ? | -2.4% | -11.2% | -3.1%[57.1 µM]
C=Nc1ccc(/C=C/c2ccnc3ccccc23)cc1 | -1.9% | -24.4% | · | · | 8.5%
COc1cccc(C=Nc2cc(C(C)C)c(O)cc2C)c1O | 0.8%[11.4 µM] | -1.5% | 6.2% | 50.1µM* | -6.3%[11.4 µM]
Nc1ccc(/C=C/c2cccc3cccnc23)cc1 | -6.1% | -9.9% | · | · | 9.7%
COc1cccc(/C=C2/C(=O)NN(c3ccc(F)cc3)C2=O)c1 | 14.4%[57.1 µM] | -13.2% | 1.7% | 44.7µM* | -57.4%
O=C(c1ccco1)N1CCN(c2ncnc3scc(-c4ccccc4)c23)CC1 | -0.7% | -1.2% | · | 1.3% | -13.9%
CC(=O)CSc1nsc(SCC(C)=O)c1C#N | -7.3% | -1.5% | 4.4% | -14.1% | 70.8µM*
COc1ccc(OCCCCn2c(C3CC(=O)N(c4cccc(Cl)c4)C3)nc3ccccc32)cc1 (centres undefined) | 6.4% | 0.1% | 0.0% | 9.5% | 29.8%
c1ccc2cnccc2c1 | 2.7% | 1.5% | · | · | 2.6%
COc1cc(/C=C2/C(=O)NN(c3cccc(C)c3)C2=O)ccc1OC(=O)c1ccco1 | -8.9% | -17.0% | 0.4% | 50.1µM* | ?
NS(=O)(=O)c1ccc(-c2ccc(C=O)o2)cc1 | 9.3%[57.1 µM] | -0.2% | 7.0% | -2.2% | -19.7%[57.1 µM]
O=C(C[n+]1cccc(Br)c1)c1cc(Cl)ccc1Cl | 1.9% | -5.1% | · | · | 11.2µM*
Cc1ccc(-n2c(=O)c3c4c(sc3n(CC(=O)c3ccc(Cl)cc3)c2=O)CCC4)cc1C | -4.1% | 5.0% | -2.4% | 2.8% | 12.8%
COc1ccccc1Nc1nc(N)nc(CN2CCCCCC2)n1 | 7.0%[57.1 µM] | 0.5% | -10.7% | 8.9% | 14.1µM*
CCCN1CCc2c(sc(NC(=O)CCS(=O)(=O)c3ccccc3)c2C(=O)OC)C1 | 0.1% | -4.0% | 1.2% | 1.6% | 50.1µM*
CCOC(=O)Cc1csc(NC(=O)c2csc(C)c2)n1 | -0.9% | 1.6% | -7.4% | 15.6% | -1.0%
C=C1C(=O)[C@]23[C@H](O)[C@H]1CC[C@H]2[C@@]12COC3(O)[C@H](O)[C@@H]1C(C)(C)CC[C@@H]2O | · | · | · | 7.08µM* | ·
CC[C@@H]1CN2CCc3cc(OC)c(OC)cc3[C@@H]2C[C@@H]1C[C@H]1NCCc2cc(OC)c(OC)cc21 | · | · | · | 3.0% | ·
CN(C)c1ccc(/C=C(/C#N)C(=O)NCc2ccccc2)o1 | -12.6% | ? | 10µM* | -10.6% | -26.2%
Cc1cccn2c(=O)c(C=O)c(Cl)nc12 | 9.4%[57.1 µM] | ? | ? | ? | ?
CCOc1ccc(NC(=O)C2CC(=O)NC(=Nc3ccc(Cl)c(Cl)c3)S2)cc1 (centres undefined) | 4.3% | -0.3% | -1.5% | -3.0% | 26.1%
Cc1cc2cc(C#N)c(SCC(=O)Nc3nonc3C)nc2cc1C | -3.7% | ? | 10µM* | 5.3% | -25.0%
OC1=C(O)c2nc3cc(F)ccc3nc21 | -1.8% | 1.3% | 4.1% | -6.8% | 1.58µM*
CC(=O)NS(=O)(=O)c1ccc(NC(=O)/C=C/c2ccc(C)o2)cc1 | 5.2%[57.1 µM] | 0.0% | -4.1% | -16.9% | 15.8µM*

Bioassay records: PubChem, National Center for Advancing Translational Sciences (NCATS)
